From PubChem BioAssay (NCATS) come the findings set out here.

Unmarked numbers belong to inactive results. Records with an inconclusive call do not appear. Calls of active or inactive are those of the source. Unless noted, calls come from the whole dose curve; as a rule, active = well fitted curve in either direction with a large enough effect (not every such curve was filed as active); inconclusive = small, poorly fitted or top-dose-only effect, or another doubt; inactive = flat fitted curve, though single readings scatter. Some results are limits rather than exact numbers.

Assay [1] addresses Lysosomal acid glucosylceramidase (Homo sapiens) (UniProt P04062). In words: Glucocerebrosidase-p2 (AID 348; in the data active = potency below about 10 µM; note: potency is the fitted concentration of half-maximal effect). The settings on record: purified GBA, blue fluorogenic substrate, 40 min. In short, it runs like this:
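Normal human glucocerebrosidase (0.2 nM) with blue fluorogenic substrate (80 uM final) in citrate/phosphate pH 5.9 with 10mM sodium taurocholate, 0.01% tween-20; 40 min RT, NaOH/glycine stop; fluorescence Ex 365/Em 440; AC50 from a titration from 0.6 nM upwards.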

The target of assay [2] is Cytochrome P450 1A2 (Homo sapiens) (UniProt P05177). In words: p450-cyp1a2 (AID 410; calls by dose curve; note: potency is the fitted concentration of half-maximal effect;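 for activity change, negative = inhibition: -100% = full effect of reference inhibitor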). The following applies: recombinant CYP1A2, luciferin-ME demethylation, luminescence; series mostly up to 11.4 µM. In a few lines: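 Luminescent demethylation readout: Luciferin-ME (100uM, equal to Km) turned over by 20nM CYP1A2 for 60 min at room temperature after NADPH regeneration addition, following 10 min compound preincubation. Normalization used 57 uM furafylline as full inhibition.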
Cytochrome P450 1A2 (Homo sapiens), sequence (P05177 whole entry, looked up): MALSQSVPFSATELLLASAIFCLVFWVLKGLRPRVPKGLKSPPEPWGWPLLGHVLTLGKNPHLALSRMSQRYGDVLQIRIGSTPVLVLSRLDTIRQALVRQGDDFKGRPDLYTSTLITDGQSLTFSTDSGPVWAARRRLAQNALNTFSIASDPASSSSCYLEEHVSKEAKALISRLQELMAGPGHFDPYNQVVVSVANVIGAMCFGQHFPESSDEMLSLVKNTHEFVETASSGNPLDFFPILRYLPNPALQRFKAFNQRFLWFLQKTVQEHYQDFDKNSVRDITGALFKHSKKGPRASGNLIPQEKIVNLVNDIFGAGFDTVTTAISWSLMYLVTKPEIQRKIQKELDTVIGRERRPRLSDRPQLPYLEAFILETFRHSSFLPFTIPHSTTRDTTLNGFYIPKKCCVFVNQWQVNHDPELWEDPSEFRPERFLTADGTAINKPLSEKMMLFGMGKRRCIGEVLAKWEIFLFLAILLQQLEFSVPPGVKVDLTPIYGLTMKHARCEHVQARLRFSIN

Assay [3] is described as follows: NFAT Signaling Pathway (AID 444).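 Note: carbachol stimulus at about its EC50 of 1 µM final; % is set by controls: 0 for no effect and ±100 for the full control effect.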 The settings on record: Jurkat NFAT-bla M1, carbachol, beta-lactamase ratio, 5 h; at 7.69 µM (top of the series) unless noted. In short, it runs like this:
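Jurkat cells carrying an NFAT-driven β-lactamase reporter and co-transfected muscarinic M1 receptor were treated with compound plus carbachol (1 uM final, an EC50 level) for 5 h at 37 °C. CCF4 loading followed for 1 h at RT; 460/530 nm ratio gave %activity.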

A short description of assay [4]: Stat Signaling Pathway (AID 446).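 Note: ME-180 cervical cancer cells given 40 pM IL-6 alongside compound; SIE-controlled beta-lactamase reporter measured as 460/530 nm FRET emission ratio; % is set by controls: 0 for no effect and ±100 for the full control effect.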 The following applies: ME-180 SIE beta-lactamase reporter, IL-6 stimulated, 5 h; at 7.69 µM (top of the series) unless noted. In short, it runs like this:
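Compound effects on IL-6-induced STAT reporter activity were measured in ME-180 cells. After overnight culture, cells were co-treated with 40 pM IL-6 for 5 hrs before beta-lactamase substrate loading at room temperature.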

In assay [5] the target is Glucocorticoid receptor (Homo sapiens) (UniProt P04150). In words: GR-GFP Redistribution (AID 450;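 active = compounds whose dose series gives a full or clear partial fitted curve of increased nuclear translocation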; note: potency is the fitted concentration of half-maximal effect). The settings on record: U2OS GR-GFP nuclear translocation, laser cytometry, 2 h.
Glucocorticoid receptor (Homo sapiens), sequence (P04150 whole entry, looked up, the tested form may be a part): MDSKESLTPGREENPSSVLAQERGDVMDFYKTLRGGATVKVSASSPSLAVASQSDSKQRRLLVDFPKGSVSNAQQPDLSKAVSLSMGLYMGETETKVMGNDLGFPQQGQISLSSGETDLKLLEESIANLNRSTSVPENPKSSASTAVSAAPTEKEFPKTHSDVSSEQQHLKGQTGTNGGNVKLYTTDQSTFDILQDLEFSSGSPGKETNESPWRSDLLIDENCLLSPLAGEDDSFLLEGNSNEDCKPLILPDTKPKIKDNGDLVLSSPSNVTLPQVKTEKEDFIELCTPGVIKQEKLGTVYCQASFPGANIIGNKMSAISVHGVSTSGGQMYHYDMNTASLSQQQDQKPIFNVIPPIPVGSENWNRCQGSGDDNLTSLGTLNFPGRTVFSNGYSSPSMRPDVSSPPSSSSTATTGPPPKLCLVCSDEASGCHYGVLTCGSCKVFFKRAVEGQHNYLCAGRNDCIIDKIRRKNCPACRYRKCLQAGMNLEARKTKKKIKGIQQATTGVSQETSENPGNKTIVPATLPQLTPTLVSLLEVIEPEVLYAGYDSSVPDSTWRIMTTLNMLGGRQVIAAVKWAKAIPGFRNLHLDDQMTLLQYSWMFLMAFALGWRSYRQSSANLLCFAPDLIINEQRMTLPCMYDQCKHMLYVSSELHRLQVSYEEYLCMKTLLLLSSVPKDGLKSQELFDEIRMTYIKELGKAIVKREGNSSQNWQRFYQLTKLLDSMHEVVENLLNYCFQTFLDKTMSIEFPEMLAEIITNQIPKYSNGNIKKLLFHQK
Assay [6] shares this target. Put plainly: GR-EFC Redistribution (AID 451; calls by dose curve; note: potency is the fitted concentration of half-maximal effect). The settings on record: CHO-K1 GR-EFC translocation, beta-gal luminescence, 2 h. In short, it runs like this: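 CHO-K1 cells stably expressing nuclear-localized β-gal enzyme acceptor and GR fused C-terminally to the enzyme donor fragment; ligand-driven nuclear translocation restores β-gal by complementation. Compounds titrated up to 46 uM final, 2 h at 37 °C; luminescence read.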

The target in assay [7] is Mitogen-activated protein kinase 10 (Mus musculus) (UniProt Q61831). Put plainly: JNK3 AlphaScreen Assay (AID 530).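 Note: kinase came from lysate of stimulated human HepG2 cells; % is set by controls: 0 for no effect and ±100 for the full control effect.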 The following applies: JNK3 lysate, c-Jun phosphorylation; series mostly up to 11.4 µM. In a few lines: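 Phosphorylation of biotinylated GST-cJun(1-79) at Ser73 is measured by AlphaScreen proximity luminescence. Enzyme is JNK3 in HepG2 lysates activated with interleukin-1beta and tumor necrosis factor alpha; ATP is 10 uM final.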
(In general: Alpha assays give light when donor and acceptor beads are brought close together.)

The target in assay [8] is 3',5'-cyclic-AMP phosphodiesterase 4B (Homo sapiens) (UniProt Q07343). Put plainly: qHTS Assay for Inhibitors of PDE-IV (AID 607; active = well fitted activation curve with a large enough effect in the main read-out, with a control signal flat, not every such curve was filed as active; note: % of control where 0% means no effect). The following applies: HEK293 ACTOne CNG channel cells, membrane potential fluorescence; series mostly up to 22.9 µM. In short, it runs like this:
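ACTOne HEK293 cells carry a modified cAMP-gated CNG channel and express endogenous PDE4; plated 1000 cells/well, compounds up to 22.9 uM final. Membrane-potential dye fluorescence (ex 535/em 590) was read; parental cells received 10 uM forskolin + 100 uM RO 20-1724.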
(In general: qHTS replaces the single test concentration by a dilution series.)

Assay [9] can be described thus: AP1 Signaling Pathway (AID 357). Note: % is set by controls: 0 for no effect and ±100 for the full control effect. The following applies: ME-180 AP-1-bla reporter, EGF-induced, beta-lactamase ratio, 5 h; at 7.69 µM (top of the series) unless noted. In short, it runs like this: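 First, ME-180 AP-1-bla cells were cultured overnight at 37 °C in low-serum Opti-MEM. Next, titrated compounds with EC50 EGF were incubated 5 hours. Finally, CCF4 was added for 2.5 hours and the 460/530 nm ratio recorded.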

In assay [10] the target is Cytochrome P450 3A4 (Homo sapiens) (UniProt P08684). Put plainly: qHTS Assay for Activators of Cytochrome P450 3A4 (AID 885; active = well fitted curve in the direction sought with a large enough effect; an effect the other way counts as inactive or inconclusive; note: nearly all actives have a fitted effect of over 65% in size). The settings on record: recombinant CYP3A4, Luciferin-PPXE luminescence, 60 min; series mostly up to 11.4 µM. In short, it runs like this: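 CYP3A4 activity: Luciferin-PPXE O-dealkylation, 25uM substrate, 200mM KPO4, RT throughout. Read-out is luciferase luminescence; higher values reflect activation.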
Cytochrome P450 3A4 (Homo sapiens), sequence (P08684 whole entry, looked up): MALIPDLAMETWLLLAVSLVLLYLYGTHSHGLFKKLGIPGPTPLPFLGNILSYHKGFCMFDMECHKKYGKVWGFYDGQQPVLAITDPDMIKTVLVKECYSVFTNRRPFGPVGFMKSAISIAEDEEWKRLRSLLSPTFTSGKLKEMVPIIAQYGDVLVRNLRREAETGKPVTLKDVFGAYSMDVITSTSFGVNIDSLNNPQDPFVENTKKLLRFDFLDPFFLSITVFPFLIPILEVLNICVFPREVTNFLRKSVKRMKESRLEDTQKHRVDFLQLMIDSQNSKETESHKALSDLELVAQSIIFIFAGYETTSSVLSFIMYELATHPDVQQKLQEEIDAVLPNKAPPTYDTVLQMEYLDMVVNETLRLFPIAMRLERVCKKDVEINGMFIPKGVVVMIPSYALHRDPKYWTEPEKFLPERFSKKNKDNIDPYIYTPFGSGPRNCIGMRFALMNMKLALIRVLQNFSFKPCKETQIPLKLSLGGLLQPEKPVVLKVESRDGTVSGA

Assay [11] concerns the target Cytochrome P450 2C19 (Homo sapiens) (UniProt P33261). In words: qHTS Assay for Inhibitors and Substrates of Cytochrome P450 2C19 (AID 899; active = well fitted curve in the direction sought with a large enough effect; an effect the other way counts as inactive or inconclusive; note: nearly all actives have a fitted effect of over 60% in size; note: potency is the fitted concentration of half-maximal effect). The settings on record: recombinant CYP2C19, luciferin-H EGE luminescence; series mostly up to 11.4 µM. In short, it runs like this: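 Human CYP2C19 (5nM) with Luciferin-H EGE at 10uM (its KM) in 50mM KPO4 was preincubated with compound for 10 min at 37C. NADPH regeneration started a 60 min 37C reaction. Luciferin was read by luminescence, normalized to 57uM ketoconazole.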

Assay [12] addresses Cytochrome P450 3A4 (Homo sapiens) (UniProt P08684). Put plainly: qHTS Assay for Inhibitors and Substrates of Cytochrome P450 3A4 (AID 884; active = well fitted curve in the direction sought with a large enough effect; an effect the other way counts as inactive or inconclusive; note: potency is the fitted concentration of half-maximal effect; nearly all actives have a fitted effect of over 50% in size). The following applies: recombinant CYP3A4, Luciferin-PPXE luminescence; series mostly up to 57.1 µM. In a few lines:
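Luminescent readout of luciferin produced by CYP3A4 (20 nM) dealkylation of Luciferin-PPXE, 25 uM (its KM). NADPH-driven reaction ran 60 min at RT after 10 min compound preincubation; data scaled to 57 uM ketoconazole as 100% inhibition.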

Assay [13] concerns the target Cytochrome P450 2C9 (Homo sapiens) (UniProt P11712). In words: qHTS Assay for Inhibitors and Substrates of Cytochrome P450 2C9 (AID 883; active = well fitted curve in the direction sought with a large enough effect; an effect the other way counts as inactive or inconclusive; note: % is set by controls: 0 for no effect and ±100 for the full control effect; nearly all actives have a fitted effect of over 60% in size). The settings on record: recombinant CYP2C9, luciferin-H luminescence, 60 min; series mostly up to 11.4 µM. In a few lines: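 Human CYP2C9 (10nM) hydroxylated Luciferin-H (100uM, at its KM) to luciferin in 25mM KPO4. Compound was preincubated 10 min at 37C, then NADPH regeneration started a 60 min reaction at 37C. Luminescence was read after detection reagent, normalized to 57uM sulphaphenazole.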

A short description of assay [14]: qHTS Assay for Identification of Small Molecule Agonists for Hypoxia Response Element Signaling Pathway (AID 914; active = well fitted activation curve with a large enough effect in the signal ratio, with a control signal flat, not every such curve was filed as active; the % refers to the signal ratio; note: potency is the fitted concentration of half-maximal effect; for activation: % of control where 0% means no effect). The following applies: ME-180 (cervical carcinoma) HRE-bla reporter, beta-lactamase ratio, CoCl2, 17 h; activation: active compounds read high. In short, it runs like this: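 Read-out: CCF4 FRET ratio of 460nm to 530nm emission (excitation 405nm) after 2.5 hours at room temperature, taken from HRE-bla ME-180 cells that had been exposed to compound and EC50 CoCl2 for 17 hours.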

Assay [15] has as its target Cytochrome P450 2D6 (Homo sapiens) (UniProt P10635). In words: qHTS Assay for Inhibitors and Substrates of Cytochrome P450 2D6 (AID 891; active = well fitted curve in the direction sought with a large enough effect; an effect the other way counts as inactive or inconclusive; note: potency is the fitted concentration of half-maximal effect; nearly all actives have a fitted effect of over 60% in size). The following applies: recombinant CYP2D6, luciferin-ME EGE luminescence; series mostly up to 11.4 µM. In short, it runs like this:
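Luminescent read-out of luciferin formed by 5 nM human CYP2D6 demethylating 30 uM Luciferin-ME EGE (Km level) over 60 min at room temperature after NADPH regeneration addition. Data normalized to full inhibition by 1.43 uM quinidine.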

Cytochrome P450 2C19 (Homo sapiens), sequence (P33261 whole entry, looked up): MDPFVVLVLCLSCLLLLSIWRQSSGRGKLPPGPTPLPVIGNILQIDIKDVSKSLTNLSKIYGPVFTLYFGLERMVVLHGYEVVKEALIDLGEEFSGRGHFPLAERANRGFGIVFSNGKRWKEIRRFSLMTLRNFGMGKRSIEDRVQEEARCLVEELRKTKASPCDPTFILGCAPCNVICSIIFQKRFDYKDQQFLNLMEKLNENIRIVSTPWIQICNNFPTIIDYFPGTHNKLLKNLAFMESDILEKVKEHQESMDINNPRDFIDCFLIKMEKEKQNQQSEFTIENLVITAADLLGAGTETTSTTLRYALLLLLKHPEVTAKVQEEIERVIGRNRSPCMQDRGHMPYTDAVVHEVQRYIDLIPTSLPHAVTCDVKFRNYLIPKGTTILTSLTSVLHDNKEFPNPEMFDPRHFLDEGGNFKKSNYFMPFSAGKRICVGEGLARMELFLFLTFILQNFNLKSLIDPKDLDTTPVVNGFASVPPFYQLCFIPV
Lysosomal acid glucosylceramidase (Homo sapiens), sequence (P04062 whole entry, looked up): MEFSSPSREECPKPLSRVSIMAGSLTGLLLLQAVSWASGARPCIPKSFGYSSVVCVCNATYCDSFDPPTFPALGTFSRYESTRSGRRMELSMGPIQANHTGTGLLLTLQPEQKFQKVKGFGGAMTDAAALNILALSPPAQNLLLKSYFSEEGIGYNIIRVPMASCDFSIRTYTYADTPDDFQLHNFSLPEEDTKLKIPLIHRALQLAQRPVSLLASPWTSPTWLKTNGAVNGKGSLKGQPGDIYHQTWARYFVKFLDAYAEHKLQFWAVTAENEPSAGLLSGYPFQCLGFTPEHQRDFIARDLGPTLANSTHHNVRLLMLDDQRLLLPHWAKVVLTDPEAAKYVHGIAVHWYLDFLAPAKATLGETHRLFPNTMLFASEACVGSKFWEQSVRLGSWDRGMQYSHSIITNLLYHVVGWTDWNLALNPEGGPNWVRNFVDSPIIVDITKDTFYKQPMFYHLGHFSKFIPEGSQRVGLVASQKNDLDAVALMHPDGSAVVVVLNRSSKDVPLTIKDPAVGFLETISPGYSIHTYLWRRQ
3',5'-cyclic-AMP phosphodiesterase 4B (Homo sapiens), sequence (Q07343 whole entry, looked up): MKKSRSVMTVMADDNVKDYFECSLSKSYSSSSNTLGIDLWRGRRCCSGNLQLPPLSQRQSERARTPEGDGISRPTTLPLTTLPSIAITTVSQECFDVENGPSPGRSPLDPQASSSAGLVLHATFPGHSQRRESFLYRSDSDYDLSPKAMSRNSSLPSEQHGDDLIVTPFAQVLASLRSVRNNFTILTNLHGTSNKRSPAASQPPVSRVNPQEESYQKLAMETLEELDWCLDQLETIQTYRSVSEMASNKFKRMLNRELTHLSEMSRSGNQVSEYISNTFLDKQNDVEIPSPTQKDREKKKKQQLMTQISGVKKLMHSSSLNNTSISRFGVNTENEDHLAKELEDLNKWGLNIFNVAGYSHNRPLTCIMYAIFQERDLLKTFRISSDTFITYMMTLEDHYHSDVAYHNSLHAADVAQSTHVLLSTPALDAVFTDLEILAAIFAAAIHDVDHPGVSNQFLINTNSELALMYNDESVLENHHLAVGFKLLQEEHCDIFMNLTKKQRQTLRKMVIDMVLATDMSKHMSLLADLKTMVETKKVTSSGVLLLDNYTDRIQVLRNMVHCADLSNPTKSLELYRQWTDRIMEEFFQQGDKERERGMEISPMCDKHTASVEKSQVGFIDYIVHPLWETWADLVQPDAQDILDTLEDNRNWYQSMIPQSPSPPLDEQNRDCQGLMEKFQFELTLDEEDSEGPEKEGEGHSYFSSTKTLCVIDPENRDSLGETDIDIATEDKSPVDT
Cytochrome P450 2C9 (Homo sapiens), sequence (P11712 whole entry, looked up): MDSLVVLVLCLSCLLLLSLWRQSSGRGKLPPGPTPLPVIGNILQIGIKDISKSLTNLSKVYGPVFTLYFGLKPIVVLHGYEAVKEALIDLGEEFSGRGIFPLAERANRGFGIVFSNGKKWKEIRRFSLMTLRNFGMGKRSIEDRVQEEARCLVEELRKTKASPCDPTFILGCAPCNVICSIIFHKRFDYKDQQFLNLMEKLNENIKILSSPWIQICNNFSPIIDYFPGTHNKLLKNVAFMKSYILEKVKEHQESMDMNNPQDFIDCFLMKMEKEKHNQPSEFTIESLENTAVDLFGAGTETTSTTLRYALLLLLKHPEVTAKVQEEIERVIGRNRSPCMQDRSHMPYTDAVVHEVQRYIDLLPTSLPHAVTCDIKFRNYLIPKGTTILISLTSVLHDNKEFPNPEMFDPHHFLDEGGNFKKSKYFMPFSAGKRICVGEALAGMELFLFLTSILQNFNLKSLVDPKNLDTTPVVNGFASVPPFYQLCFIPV
Cytochrome P450 2D6 (Homo sapiens), sequence (P10635 whole entry, looked up): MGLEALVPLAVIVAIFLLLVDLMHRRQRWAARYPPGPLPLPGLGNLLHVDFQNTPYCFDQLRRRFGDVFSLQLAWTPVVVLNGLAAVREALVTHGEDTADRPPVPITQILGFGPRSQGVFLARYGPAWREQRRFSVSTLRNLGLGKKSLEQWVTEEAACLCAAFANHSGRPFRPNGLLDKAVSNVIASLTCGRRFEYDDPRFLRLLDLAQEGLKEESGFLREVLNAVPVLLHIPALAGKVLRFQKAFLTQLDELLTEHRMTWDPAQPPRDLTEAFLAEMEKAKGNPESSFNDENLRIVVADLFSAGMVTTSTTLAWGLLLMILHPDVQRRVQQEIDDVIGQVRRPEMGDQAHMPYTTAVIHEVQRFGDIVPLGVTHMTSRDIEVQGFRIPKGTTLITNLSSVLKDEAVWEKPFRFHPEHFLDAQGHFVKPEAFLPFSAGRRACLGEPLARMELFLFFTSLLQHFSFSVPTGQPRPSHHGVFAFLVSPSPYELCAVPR

For `CC(=O)O[C@H]1CC[C@@]2(C)C(=CC[C@@H]3[C@@H]4CC[C@H](c5cc(C(F)(F)F)n(C(C)=O)n5)[C@]4(C)CC[C@@H]32)C1`, the Potency in assay [1] is more than 11.4 µM; in assay [5] it was more than 46 µM; in assay [6] it was more than 9.22 µM. Moreover, the Potency result in assay [2], in [7] and in assay [8] was “inactive” in each case. In addition, the activity change, negative = inhibition in assay [3] was 12.1%. The activity, negative = inhibition in assay [4] is 16.4%.

As to `C[C@]12CC[C@H]3c4ccc(O)cc4CC[C@@H]3[C@H]1CC[C@@H]2OC(=O)CCc1ccccc1`, the Potency is more than 11.4 µM in assay [1], more than 46 µM in assay [5] and more than 9.22 µM in assay [6]. For the same compound, the activity change, negative = inhibition in assay [2] is -13.8% [at 2.29 µM]; in assay [3], -14.3%. In addition, the activity, negative = inhibition in assay [4] was -1.42%. Moreover, the Potency result in [7] and in assay [8] was “inactive” in each case.

`N[C@@H](CC1=CS(=O)(=O)c2ccc(Cl)cc21)C(=O)O`: the Potency in [1] is more than 11.4 µM; in assay [5] it was more than 46 µM; in assay [6], more than 9.22 µM. Besides, the activity change, negative = inhibition in [9] is -5.74%. Further, in assay [4], the activity, negative = inhibition was -1.77%. Besides, the Potency entry in [7], in [8] and in assay [10] was “inactive” in each case.

For the compound `COC(=O)c1ccc(CCc2cc(O)ccc2O)cc1`, the Potency in assay [1] was more than 11.4 µM; in [5], more than 46 µM; in [6], more than 9.22 µM; in assay [11], 3.16 µM (active). Also, the activity change, negative = inhibition in assay [9] was -7.43%. Moreover, in assay [4], the activity, negative = inhibition was -16.8%. The Potency result in assay [7], in assay [8] and in assay [10] was “inactive” each time.

Turning to `Cc1cc(Nc2ccc(N=Nc3ccc(O)c4ncccc34)cc2)nc(C)n1`, the Potency in assay [1] was more than 11.4 µM; in [5] it was more than 46 µM; in assay [6], more than 9.22 µM. For the same compound, the activity change, negative = inhibition in assay [9] was 9.64%. In addition, the Potency result in [7] and in [8] was “inactive” each time.

Regarding `COc1ccc(C(=O)N/N=C2/C(=O)c3c(C)cc(C)cc3CC2(C)C)cc1`, the Potency in assay [1] was more than 11.4 µM; in assay [5], more than 46 µM; in [6], more than 9.22 µM; in assay [12], 3.16 µM (active); in assay [11] it was 3.98 µM (active). Moreover, the activity change, negative = inhibition in assay [9] is -13.7%. Also, the activity, negative = inhibition in assay [4] is 6.46%. The Potency result in assay [7], in [8] and in [10] was “inactive” throughout.

As to `O=C(O)CC[P+](c1ccccc1)(c1ccccc1)c1ccccc1`, the Potency in assay [1] is more than 11.4 µM; in [5] it was more than 46 µM; in assay [6], more than 9.22 µM. Besides, the activity change, negative = inhibition in [9] is 2.51%. Also, the activity, negative = inhibition in assay [4] was 4.75%. In addition, the Potency entry in assay [7] and in assay [11] was “inactive” throughout.

Turning to `NNC(=O)CCSc1ccccc1`, the Potency in [1] was more than 11.4 µM; in assay [5], more than 46 µM; in assay [6], more than 9.22 µM; in assay [11], 3.98 µM (active). Also, the activity change, negative = inhibition in assay [9] was 7.31%. For the same compound, the activity, negative = inhibition in [4] was -4.96%. For the same compound, the Potency entry in assay [7], in assay [8] and in assay [10] was “inactive” each time.

Take `O=C1c2cccc([N+](=O)[O-])c2C(=O)N1c1ncn[nH]1`: the Potency in [1] is more than 11.4 µM; in assay [5], more than 46 µM. For the same compound, the activity change, negative = inhibition in [9] is -5.78%. The activity, negative = inhibition in assay [4] was 4.03%. The Potency result in [7], in assay [8], in [13], in assay [10] and in assay [11] was “inactive” in each case.

With `c1cc(CSc2ncnc3nc[nH]c23)ccn1`, the Potency is more than 11.4 µM in [1] and more than 46 µM in assay [5]. In [9], the activity change, negative = inhibition was 10.4%. In addition, in assay [4], the activity, negative = inhibition is -2.3%. Further, the Potency entry in assay [7] and in [8] was “inactive” in each case. The activation in assay [14] is -3.44%.

Regarding `CN1CCN(c2ncc3nc(-c4cccs4)c(=O)n(C[C@H]4CCCO4)c3n2)CC1`, the Potency in [1] was more than 11.4 µM; in [5], more than 9.22 µM; in assay [6], more than 46 µM; in assay [14] it was 3.16 µM (active). The activity change, negative = inhibition in assay [9] is 19.1%. The Potency result in assay [7] and in assay [10] was “inactive” each time.

As to `C[N@@+]1(Cc2ccc(Cl)c(Cl)c2)CCC[C@@H]1c1ccc[n+](Cc2ccc(Cl)c(Cl)c2)c1`, the Potency is more than 11.4 µM in assay [1], more than 46 µM in [5], more than 9.22 µM in [6] and 3.16 µM (active) in assay [15]. The activity change, negative = inhibition in assay [9] was -3.2%. The activity, negative = inhibition in assay [4] was -0.293%. Moreover, the Potency result in assay [7] and in assay [8] was “inactive” in each case.

In the case of `CC1(C)COCN1COC1CCCCC1`, the figures for the Potency in assay [1], in assay [5] and in [6] were more than 11.4 µM, more than 46 µM and more than 9.22 µM, respectively. The activity change, negative = inhibition in assay [9] is -2.54%. The Potency entry in [7] and in assay [8] was “inactive” each time.

As to `Cn1c(=S)c2[nH]c(SCCCc3ccccc3)nc2n(C)c1=O`, the Potency in [1] was more than 11.4 µM; in assay [2], 3.16 µM (active); in [5], more than 46 µM; in [6], more than 9.22 µM. The activity change, negative = inhibition in [3] was 3.04%. For the same compound, the activity, negative = inhibition in assay [4] is -23.2%. Also, the Potency result in assay [7] and in assay [8] was “inactive” throughout.
